Assay results published in PubChem BioAssay (NCI).
This is part of a sample that, as a whole, favours compounds with a hit. Of some 83,000 tested, about 20% had one in any assay.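 Testing used 96-well plates and a 48-hour single-concentration exposure. Example: -40 means 40% of the starting cells died.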 Unmarked numbers belong to inactive results. Calls of active or inactive are those of the source. Rule for the calls: active = growth percent below 10; inactive = the rest.

tested on: SF-539 CNS; assay: NCI-60 one-dose screen, 48 h (100 = growth as untreated, 0 = no growth, -100 = all killed); conditions: 10 µM unless noted

Compound	growth
CC(c1ccc(-n2cccn2)cc1)c1cnc(N2CCc3ccc(C(N)=O)cc3C2)s1 (centres undefined)	70.7%
COc1cc2c(cc1OC)-c1ccc3cc4c(cc3c1N(CCCN1CCCCC1)C2)OCO4	61.7%
C[C@@H](C[C@H](CCOCc1cccnc1)c1ccccc1)c1cc2ccccc2o1	98.8%
N#Cc1c(N)n2c(nc1=Nc1ccc([N+](=O)[O-])cc1)sc1cc(Cl)ccc12	107%
C=C1C(=O)O[C@H]2[C@H]1CC/C(C(=O)NCCCCCCCCNC(=O)/C1=C/CC[C@@]3(C)O[C@H]3[C@H]3OC(=O)C(=C)[C@@H]3CC1)=C\CC[C@@]1(C)O[C@@H]21	70.1%
O=C(NCCOCCOCCOCCNC(=O)c1cc2c(o1)C(=O)c1ccccc1C2=O)NC12CC3CC(CC(C3)C1)C2	-63.5% (active)
CCOc1ccc2nc(-c3cccc(OCC(=O)NC(C)C)c3)nc(Nc3ccc(-c4cn[nH]c4)cc3)c2c1	-79.6% (active)
CSc1ncc(C)c(Nc2ccc(Cl)cc2)n1	118%
O=C1CCC(N2C(=O)c3cccc(NCCCC4CCN(CCNC(=O)c5cc6c(o5)C(=O)c5ccccc5C6=O)CC4)c3C2=O)C(=O)N1 (centres undefined)	-99.1% (active)
CCOC(=O)C1C(=O)C=C(c2cnccn2)CC1c1ccc(OC)c(OC)c1 (centres undefined)	95.7%
OC(CBr)c1ccnc2ccccc12 (centres undefined)	102%
O=C1N(c2ccccc2)C(=S)N[C@]12[C@H](c1ccccc1)C1CCCN1[C@]21C(=O)NC2C=CC(Cl)=C[C@H]21 (some centres undefined)	103%
CC(C)n1nc(C#Cc2cccc(O)c2)c2c(N)ncnc21	-75.4% (active)
COc1cc2c(=O)n(CCCn3ccnc3)c3c4cc5c(cc4ccc3c2cc1OC)OCO5	-20.2% (active)
O=C(/C=C/C12c3ccccc3C(c3ccccc31)C1C(=O)N(c3ccccc3)C(=O)C12)c1ccccc1 (centres undefined)	-3.29% (active)
O=C(CC12CC3CC(CC(C3)C1)C2)NCCOCCOCCOCCNC(=O)c1cc2c(o1)C(=O)c1ccccc1C2=O	-90.4% (active)
O=C1Nc2ccccc2/C1=N/N=C/c1ccc(OC2OC(CO)C(O)C(O)C2O)cc1 (centres undefined)	97.5%
CC(=[N-])N1CCC[C@@H](Nc2c3ccccc3nc3ccccc23)C1.[Cl][Pt].[NH-]CCC[NH-]	36.9%
O=C1Nc2ccccc2/C1=N/N=C/c1c[nH]c2ccccc12	78%
CNC1(C#N)CCN(Cc2ccccc2)CC1	100%

Compound	growth
COc1cc2c(cc1OC)-c1ccc3cc4c(cc3c1N(CCCn1ccnc1)C2)OCO4	13.3%
NC(=O)c1c(NC(=O)c2ccccn2)sc2c1CCC(=O)C2	1.9% (active)
NC(N)=N/N=C/c1ccc(Br)cc1	62.2%
CCNCCNc1cc(C2CCCC2)c(C#N)c2nc3ccccc3n12	-82.4% (active)
CS(=O)(=O)c1ccc(-c2[nH]c3ccc(F)cc3c2/C=N/O)cc1	88.8%
N=C(N)c1ccc(-c2ccc(-c3ccc(Cl)cc3Cl)o2)cc1	-61.7% (active)
CC(=O)C(C(C)=O)c1nc2sc3cc(Cl)ccc3n2c(=N)c1C#N	95.5%
Cc1ccc(/C=C(\C#N)n2nnc3cc(Cl)c(Cl)cc32)cc1	-13.1% (active)
O=S(=O)(NCCNc1cc(-c2c(-c3cccc(O)c3)nc3sccn23)ccn1)c1ccc(Br)cc1	75.2%
COc1ccc(/C(C)=N/NS(=O)(=O)c2ccc(C)cc2)cc1OC	103%
C=C(Cl)COC(=O)C(C)(C)O	102%
CCc1c(C(=O)N[C@@H]2c3cc(Cl)ccc3CC[C@@H]2O)[nH]c(C)c1C(C)=O	67%
COc1cc2nc(Nc3ccc(F)cc3)nc(N)c2cc1OC	95.5%
c1ccc2c(c1)nc(-n1ccnc1)c1nc3ccccc3n12	66%
COC(=O)/C(=C\c1ccc(OC)cc1)C(=O)N1c2ccccc2Sc2ccccc21	42.1%
CN1CCN(c2ccc(Nc3ncc(Cl)c(NC[C@@H]4CCCO4)n3)cc2)CC1	-6.55% (active)
O=C(NC1CCOCC1)c1ccc2c(c1)CN(c1ncc(Cc3cccc(-n4cccn4)c3)s1)CC2	64.2%
[2H]c1nc(Nc2ncc(F)c(-c3cc(F)c4nc(C)n(C(C)C)c4c3)n2)c([2H])c([2H])c1CN1CCN(C([2H])([2H])C([2H])([2H])[2H])CC1	72.1%
COc1ccc(C2CC(c3cnccn3)=NN2)cc1OC (centres undefined)	111%
